Measured values taken from PubChem BioAssay AID686979 (National Center for Advancing Translational Sciences (NCATS), 2013).
Among all 420,000 compounds or so, about 50,000 (12%) were called active. About 26% were inconclusive and are not listed. Calls follow the shape of the dose curve; as a rule, active = well fitted inhibition curve with a large enough effect; inconclusive = small, poorly fitted or top-dose-only effect; inactive = flat fitted curve, though single readings scatter. The entries come from a sample that favours actives as a whole. A call without a number means that no potency is given here.

assay: qHTS for Inhibitors of human tyrosyl-DNA phosphodiesterase 1 (TDP1): qHTS in cells in presence of CPT; settings: chicken DT40 Tdp1-/-;hTDP1 cells + 20 nM CPT, ATP luminescence, 48 h; series mostly up to 46.2 µM; also: nearly all actives have a fitted effect of over 55% in size
Procedure, shortened: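 Chicken DT40 Tdp1-/- cells complemented with human TDP1, 400 cells/well, exposed to compounds plus 20 nM camptothecin for at least 48 h at 37 C; viability read as ATP content by CellTiter-Glo luminescence.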
Potency is read from the fitted curve at half-maximal effect.

**Q.** For `COc1cccc(/C=C/C(=O)Nc2ccc3c(c2)OCCO3)c1`, which Potency is on record?
**A.** Its Potency is “inactive”.

**Q.** Which Potency does the source give for `O=C(NNC(=O)c1ccccc1[N+](=O)[O-])Nc1ccccc1C(F)(F)F` here?
**A.** Its Potency is “inactive”.

**Q.** For `Cn1nnnc1SCC(=O)Nc1nc2ccccc2s1`, which Potency is on record?
**A.** Its Potency is “inactive”.

**Q.** Which Potency does the source give for `COC(=O)COc1ccc2c(c1C)O/C(=C\c1ccco1)C2=O` here?
**A.** The Potency was “inactive”.

**Q.** With `Cc1ccc(NC(=O)c2oc3ccccc3c2C)c([N+](=O)[O-])c1` as the compound, how does the Potency read?
**A.** Its Potency is “inactive”.

**Q.** For `O=C(CNS(=O)(=O)c1ccccc1)NCC(=O)OCc1ccccc1F`, which Potency is on record?
**A.** The Potency was “inactive”.

**Q.** With `CC(=O)Nc1ccc(S(=O)(=O)N2CCN(S(=O)(=O)c3cccs3)CC2)cc1` as the compound, how does the Potency read?
**A.** The Potency was “inactive”.

**Q.** With `Cc1[nH]c2ccccc2c1/C=N\NC(=O)Cn1nnc(-c2ccccc2)n1` as the compound, how does the Potency read?
**A.** Its Potency is “inactive”.

**Q.** With `O=C(O)C(c1cccs1)C1(O)CCCCC1` (stereo not given) as the compound, how does the Potency read?
**A.** The Potency was “inactive”.

**Q.** With `O=S(=O)(Nc1cccc(-c2ccc(N3CCOCC3)nn2)c1)c1ccc(Cl)c(Cl)c1` as the compound, how does the Potency read?
**A.** Its Potency is “inactive”.

**Q.** Which Potency does the source give for `CC(=O)N1c2ccc(S(=O)(=O)N3CCC(C(=O)NC4CCCC(C)C4C)CC3)cc2CC1C` (stereo not given) here?
**A.** The Potency was “inactive”.

**Q.** Which Potency does the source give for `COc1ccc2[nH]c3c(c2c1)CCN1C(=O)C(CC(=O)NCCc2ccccn2)C[C@H](C(=O)N2CCOCC2)[C@@]31C` (stereo not given in full) here?
**A.** The Potency was “inactive”.

**Q.** For `CCOc1cc(NC(=O)Nc2ccccc2)c(OCC)cc1NC(=O)CC`, which Potency is on record?
**A.** Its Potency is “inactive”.

**Q.** With `Cc1ccc(Nc2nnc(SC(C)C(=O)NC3CC3)s2)cc1` (stereo not given) as the compound, how does the Potency read?
**A.** Its Potency is “inactive”.

**Q.** Which Potency does the source give for `Cc1c(NC(=O)c2cc(=O)c3ccccc3o2)c(=O)n(-c2ccccc2)n1C` here?
**A.** Its Potency is “inactive”.

**Q.** For `Cc1ccnc2nc(C(=O)OCC(=O)N(CC(C)C)CC(C)C)nn12`, which Potency is on record?
**A.** The Potency was “inactive”.

**Q.** For `CCOC(=O)CSc1nc(N2CCOCC2)c2c(c1C#N)CC(C(C)C)OC2` (stereo not given), which Potency is on record?
**A.** The Potency was “inactive”.

**Q.** Which Potency does the source give for `CC1CCN(S(=O)(=O)c2ccc(S(=O)(=O)NCc3cccnc3)cc2)CC1` here?
**A.** Its Potency is “inactive”.

**Q.** For `CCc1ccc(Nc2nn3c(=O)c4cc5c(cc4nc3s2)OCO5)cc1`, which Potency is on record?
**A.** The Potency was “inactive”.

**Q.** Which Potency does the source give for `O=C(NCCN1CCOC1=O)C1CCC(=O)N(CCc2ccc(Cl)cc2)C1` (stereo not given) here?
**A.** The Potency was “inactive”.

**Q.** With `CCOc1ncccc1C(=O)OCC(=O)N1c2ccccc2CC1C` (stereo not given) as the compound, how does the Potency read?
**A.** Its Potency is “inactive”.

**Q.** Which Potency does the source give for `COc1ccc(C(=O)Nc2ccccc2C(=O)N/N=C/c2ccc(O)c(OC)c2)cc1` here?
**A.** Its Potency is 16.4 µM (active).

**Q.** For `Cc1ccc(CNC(=O)C2CCN(S(=O)(=O)c3ccc4nc5c(c(C(=O)O)c4c3)CC(C)CC5)CC2)cc1` (stereo not given), which Potency is on record?
**A.** Its Potency is “inactive”.

**Q.** For `CC(C(=O)N1CCN(c2ccccc2F)CC1)c1ccc([N+](=O)[O-])cc1` (stereo not given), which Potency is on record?
**A.** Its Potency is “inactive”.

**Q.** With `CCOc1ccccc1C(=O)NCC(c1ccc(N(C)C)cc1)N1CCCC1` (stereo not given) as the compound, how does the Potency read?
**A.** Its Potency is 20.6 µM (active).

**Q.** With `CC(C)NC(=O)c1ccccc1S(=O)c1ccccc1C#N` (stereo not given) as the compound, how does the Potency read?
**A.** Its Potency is “inactive”.

**Q.** With `O=C(CSc1ccc(Cl)cc1)NC1CC1` as the compound, how does the Potency read?
**A.** Its Potency is “inactive”.

**Q.** Which Potency does the source give for `Cc1cccc(C)c1NC(=O)N1CC=C(n2c(=O)[nH]c3ccccc32)CC1` here?
**A.** The Potency was 14.6 µM (active).

**Q.** For `COc1ccc(C2NC(=S)NC3=C2CCc2ccccc23)cc1OC` (stereo not given), which Potency is on record?
**A.** Its Potency is “inactive”.

**Q.** With `CCn1c(SCC(=O)NC2CC2)nnc1-c1ccccc1OC` as the compound, how does the Potency read?
**A.** Its Potency is “inactive”.

**Q.** For `Cc1ccc2c(c1)nnc1nnc(SCC(=O)O)n12`, which Potency is on record?
**A.** Its Potency is “inactive”.

**Q.** Which Potency does the source give for `COc1cc(CNC2CCCC2)c(Br)cc1OCc1ccccc1` here?
**A.** Its Potency is 20.6 µM (active).

**Q.** For `CC1(C)CC(=O)CC2(C1)NCC(c1ccccc1Cl)c1c2[nH]c2ccccc12` (stereo not given), which Potency is on record?
**A.** Its Potency is 18.4 µM (active).

**Q.** With `COc1ccc(OC)c(NC(=O)C2CCCN2S(=O)(=O)c2ccc3c(c2)CC(C)N3C(C)=O)c1` (stereo not given) as the compound, how does the Potency read?
**A.** Its Potency is 20.6 µM (active).

**Q.** With `CCN1CCN(C(=O)N[C@@H](C(=O)N[C@@H]2C(=O)N3C(C(=O)O)=C(CSc4nnnn4C)CS[C@H]23)c2ccc(O)cc2)C(=O)C1=O` as the compound, how does the Potency read?
**A.** The Potency was “inactive”.

**Q.** With `Cc1nn(C)c(C)c1C(C)NC(=O)c1ccc(OC2CCN(Cc3ccccn3)CC2)cc1` (stereo not given) as the compound, how does the Potency read?
**A.** The Potency was “inactive”.

**Q.** With `CC1=NN(C(=O)c2ccc(Br)cc2)C(O)(c2ccccc2)C1` (stereo not given) as the compound, how does the Potency read?
**A.** Its Potency is “inactive”.

**Q.** With `CN(C)CCN1CCN(c2cc(-c3cccc(Cl)c3)nc3ccnn23)CC1` as the compound, how does the Potency read?
**A.** The Potency was “inactive”.

**Q.** For `Cc1ccc(C(=O)Nc2c(C(=O)NC(C)(C)C)oc3ccccc23)cc1`, which Potency is on record?
**A.** Its Potency is 20.6 µM (active).

**Q.** For `CC(C)CC(=O)NC(=S)NCc1ccccc1`, which Potency is on record?
**A.** Its Potency is “inactive”.

**Q.** For `COc1ccccc1C(=O)NCC(=O)OCC(=O)Nc1nnc(-c2ccccc2)o1`, which Potency is on record?
**A.** Its Potency is “inactive”.

**Q.** Which Potency does the source give for `CC1(C)CC(=O)C=C(c2ccc(Cl)c(C(F)(F)F)c2)C1` here?
**A.** The Potency was “inactive”.

**Q.** For `CCOc1ccc(NC(=O)c2ccc(NC(=O)CN3C(=O)C(=O)N(CC(C)C)C3=O)cc2)cc1`, which Potency is on record?
**A.** Its Potency is “inactive”.

**Q.** Which Potency does the source give for `O=C1c2ccccc2C(=O)N1c1ccc(S(=O)(=O)N2CCOCC2)c2ccccc12` here?
**A.** The Potency was “inactive”.

**Q.** For `CN(C)CC(C)(C)CNC(=O)c1cc(Br)cc(Br)c1O`, which Potency is on record?
**A.** Its Potency is “inactive”.

**Q.** Which Potency does the source give for `COCC(C)NC(=O)COc1nncc2ccccc12` (stereo not given) here?
**A.** Its Potency is “inactive”.

**Q.** Which Potency does the source give for `NC(=O)C1CCN(C(=O)c2ccc(F)c(S(=O)(=O)N3CCOCC3)c2)CC1` here?
**A.** Its Potency is “inactive”.

**Q.** Which Potency does the source give for `CCOC(=O)Nc1ccc2c(c1)N(C(=O)CCCl)c1ccccc1[S@]2=O` here?
**A.** The Potency was 4.61 µM (active).

**Q.** Which Potency does the source give for `C/C=C/c1ccc(OCC(=O)OCC(=O)Nc2c(C)nn(-c3ccccc3)c2C)c(OC)c1` here?
**A.** Its Potency is “inactive”.

**Q.** For `Cn1nccc1NS(=O)(=O)c1ccc(F)cc1`, which Potency is on record?
**A.** The Potency was “inactive”.

**Q.** Which Potency does the source give for `COC(=O)c1ccc(COC(=O)C2CCN(S(=O)(=O)c3c(Cl)cccc3Cl)CC2)o1` here?
**A.** Its Potency is “inactive”.

**Q.** With `CCOC(=O)c1cn[nH]c1NC(=S)Nc1ccccc1` as the compound, how does the Potency read?
**A.** Its Potency is “inactive”.

**Q.** For `CCCOc1ccc(F)cc1-c1cc(C(=O)NCc2ccc(F)cc2)[nH]n1`, which Potency is on record?
**A.** The Potency was 14.6 µM (active).

**Q.** For `COc1cc(C(=O)NCCS(=O)(=O)N2CCN(c3ccccc3)CC2)cc(OC)c1OC`, which Potency is on record?
**A.** The Potency was 20.6 µM (active).

**Q.** Which Potency does the source give for `O=C(O)CCC(=O)NCc1ccc(C(=O)O)cc1` here?
**A.** The Potency was “inactive”.

**Q.** Which Potency does the source give for `COc1ccccc1NC(=O)C[n+]1ccccc1` here?
**A.** Its Potency is “inactive”.

**Q.** With `CCN(CC)CC(=O)c1c[nH]c2ccc(OC)cc12` as the compound, how does the Potency read?
**A.** Its Potency is “inactive”.

**Q.** With `COc1cccc2sc(N(CCCN(C)C)C(=O)C(c3ccccc3)c3ccccc3)nc12` as the compound, how does the Potency read?
**A.** Its Potency is 20.6 µM (active).

**Q.** For `CCOc1ccc(CNC(=O)c2ccc3nc(CC)c(CC)nc3c2)cc1OC`, which Potency is on record?
**A.** Its Potency is “inactive”.

**Q.** Which Potency does the source give for `CC(Nc1nc(N2CCCC2)nc2ccccc12)c1ccccc1` (stereo not given) here?
**A.** The Potency was 23.1 µM (active).

**Q.** With `Cc1ccc(S(=O)(=O)N2CCN(C(=O)COC(=O)c3c(C)noc3C)CC2)c(C)c1` as the compound, how does the Potency read?
**A.** Its Potency is “inactive”.

**Q.** With `CCNC(=O)C1(C)CCCN(C(=O)c2c(C)noc2C)C1` (stereo not given) as the compound, how does the Potency read?
**A.** Its Potency is “inactive”.

**Q.** Which Potency does the source give for `Cc1cc(C(=O)CC#N)c(C)n1-c1c(C)n(C)n(-c2ccccc2)c1=O` here?
**A.** Its Potency is “inactive”.

**Q.** For `O=C(CSCc1ccccc1)Nc1ccccc1`, which Potency is on record?
**A.** The Potency was “inactive”.

**Q.** With `O=C(COC(=O)CCCSc1nc2ccccc2[nH]1)Nc1ccc(Oc2ccccc2)cc1` as the compound, how does the Potency read?
**A.** Its Potency is “inactive”.
